What all share (test): DAPPL (digital affinity profiling via proximity ligation, sequencing); 10 mM Tris-HCl pH 7.5, 50 mM NaCl, 1 mM DTT, 4% glycerol, room temperature, 30 min; GST-TFs on glutathione beads, 16-mer random dsDNA library, 0.1% formaldehyde crosslink after washing; high values mean tight binding
For assay [1], the target named is T1, FLI1 (Homo sapiens, UniProt Q01543 1-452).
T1 sequence: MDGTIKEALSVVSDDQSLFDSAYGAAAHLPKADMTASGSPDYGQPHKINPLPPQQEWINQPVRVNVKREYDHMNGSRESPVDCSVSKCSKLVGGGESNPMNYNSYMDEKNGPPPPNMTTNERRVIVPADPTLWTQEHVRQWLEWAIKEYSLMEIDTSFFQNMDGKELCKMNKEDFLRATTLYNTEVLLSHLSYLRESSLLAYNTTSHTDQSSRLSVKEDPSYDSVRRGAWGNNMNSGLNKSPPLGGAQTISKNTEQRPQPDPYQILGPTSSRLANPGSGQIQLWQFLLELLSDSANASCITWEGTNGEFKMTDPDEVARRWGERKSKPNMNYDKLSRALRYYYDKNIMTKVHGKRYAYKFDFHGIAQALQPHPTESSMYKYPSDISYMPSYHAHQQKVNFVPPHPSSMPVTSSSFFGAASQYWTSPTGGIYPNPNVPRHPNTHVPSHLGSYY
The settings on record: protein: recombinant; tags: N-terminal GST; dsDNA, one strand shown. Put shortly:
(§1)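 Sequencing on an Illumina NextSeq500 followed washing, crosslinking with 0.1% formaldehyde, proximity ligation (BsaI/T4 ligase, 1 h, 37 °C) and PCR amplification of pools that had been incubated for 30 min at room temperature with 200 nmole of a random double-stranded 16-mer DNA library in Tris/NaCl/DTT/glycerol buffer. Each pool held DNA-barcoded human transcription factors, expressed in yeast as GST fusions and captured on glutathione beads, plus a tag-only sample. Binding signal is a hexamer's read frequency for a factor divided by its frequency in the tag-only sample.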

For assay [2], the target named is T2, ELK1 (Homo sapiens, UniProt P19419 1-428).
T2 sequence: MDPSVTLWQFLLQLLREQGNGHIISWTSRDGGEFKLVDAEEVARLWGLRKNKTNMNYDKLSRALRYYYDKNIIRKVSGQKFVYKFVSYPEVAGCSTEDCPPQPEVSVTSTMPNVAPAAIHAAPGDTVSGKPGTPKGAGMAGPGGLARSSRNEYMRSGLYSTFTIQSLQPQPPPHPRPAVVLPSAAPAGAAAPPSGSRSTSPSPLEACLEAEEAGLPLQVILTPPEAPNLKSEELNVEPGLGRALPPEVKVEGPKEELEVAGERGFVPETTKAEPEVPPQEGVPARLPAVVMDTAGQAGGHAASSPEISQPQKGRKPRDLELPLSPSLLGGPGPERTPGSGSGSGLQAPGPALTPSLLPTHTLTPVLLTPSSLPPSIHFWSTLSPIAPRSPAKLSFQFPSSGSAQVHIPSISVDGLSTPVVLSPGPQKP
The settings on record: protein: recombinant; tags: N-terminal GST; dsDNA, one strand shown. Put shortly:
as §1

The target of assay [3] is T3, GABPA (Homo sapiens, UniProt Q06546 1-454).
T3 sequence: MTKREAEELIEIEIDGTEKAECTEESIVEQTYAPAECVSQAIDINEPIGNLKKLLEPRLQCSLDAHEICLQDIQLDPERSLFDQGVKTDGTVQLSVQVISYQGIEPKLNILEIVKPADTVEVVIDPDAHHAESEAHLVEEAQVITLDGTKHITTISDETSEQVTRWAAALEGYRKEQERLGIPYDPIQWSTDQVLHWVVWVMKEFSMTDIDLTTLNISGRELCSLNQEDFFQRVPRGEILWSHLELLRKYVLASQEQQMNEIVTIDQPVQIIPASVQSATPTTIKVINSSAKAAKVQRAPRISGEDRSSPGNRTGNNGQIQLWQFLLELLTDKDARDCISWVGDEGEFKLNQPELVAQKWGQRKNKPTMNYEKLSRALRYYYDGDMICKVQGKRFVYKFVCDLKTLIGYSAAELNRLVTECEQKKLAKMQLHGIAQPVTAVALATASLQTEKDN
As to conditions: protein: recombinant; tags: N-terminal GST; dsDNA, one strand shown. Put shortly: as §1

In assay [4] the target is T4, ERG (Homo sapiens, UniProt P11308 1-479).
T4 sequence: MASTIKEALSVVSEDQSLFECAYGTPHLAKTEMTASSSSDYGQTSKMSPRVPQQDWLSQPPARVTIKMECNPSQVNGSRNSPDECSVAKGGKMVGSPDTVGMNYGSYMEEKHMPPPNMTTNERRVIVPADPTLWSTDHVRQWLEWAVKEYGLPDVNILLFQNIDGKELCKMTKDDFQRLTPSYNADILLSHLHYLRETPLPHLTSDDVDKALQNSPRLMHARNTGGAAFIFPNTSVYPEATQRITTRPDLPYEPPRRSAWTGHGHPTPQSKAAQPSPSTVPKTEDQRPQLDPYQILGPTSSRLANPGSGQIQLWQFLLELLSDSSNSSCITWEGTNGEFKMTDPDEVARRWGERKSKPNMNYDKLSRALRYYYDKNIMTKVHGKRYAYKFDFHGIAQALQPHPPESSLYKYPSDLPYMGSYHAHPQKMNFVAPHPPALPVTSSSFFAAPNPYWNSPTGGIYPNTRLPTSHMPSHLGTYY
As to conditions: protein: recombinant; tags: N-terminal GST; dsDNA, one strand shown. A digest of the protocol:
as §1

Assay [5] has as its target ELF1 (Homo sapiens, UniProt P32519 1-619). The settings on record: protein: recombinant; tags: N-terminal GST; dsDNA, one strand shown. A digest of the protocol: as §1
Assay [6] has as its target T5, EHF (Homo sapiens, UniProt Q9NZC4 1-300).
T5 sequence: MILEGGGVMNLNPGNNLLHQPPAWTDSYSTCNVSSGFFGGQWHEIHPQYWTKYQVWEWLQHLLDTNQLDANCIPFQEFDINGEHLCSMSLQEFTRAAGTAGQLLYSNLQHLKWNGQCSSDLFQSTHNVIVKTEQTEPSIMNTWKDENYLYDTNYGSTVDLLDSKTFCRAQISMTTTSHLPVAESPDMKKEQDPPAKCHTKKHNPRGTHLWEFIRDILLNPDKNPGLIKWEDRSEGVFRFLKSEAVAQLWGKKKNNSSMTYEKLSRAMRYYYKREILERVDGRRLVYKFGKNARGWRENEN
The settings on record: protein: recombinant; tags: N-terminal GST; dsDNA, one strand shown. Put shortly: as §1

Assay [7] has as its target SPI1 (Homo sapiens, UniProt P17947 1-270). The settings on record: protein: recombinant; tags: N-terminal GST; dsDNA, one strand shown. Put shortly: as §1
Assay [8] deals with SPIB (Homo sapiens, UniProt Q01892 1-262). As to conditions: protein: recombinant; tags: N-terminal GST; dsDNA, one strand shown. Put shortly: as §1
Assay [9] concerns the target T6, FEV (Homo sapiens, UniProt Q99581 1-238).
T6 sequence: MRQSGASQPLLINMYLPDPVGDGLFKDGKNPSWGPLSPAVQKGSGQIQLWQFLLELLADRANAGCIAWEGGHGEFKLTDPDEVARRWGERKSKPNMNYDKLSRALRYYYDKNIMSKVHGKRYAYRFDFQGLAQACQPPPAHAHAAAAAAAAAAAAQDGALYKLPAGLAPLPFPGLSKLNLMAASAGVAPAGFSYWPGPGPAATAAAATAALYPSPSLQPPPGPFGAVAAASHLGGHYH
As to conditions: protein: recombinant; tags: N-terminal GST; dsDNA, one strand shown. A digest of the protocol: as §1

Assay [10] concerns the target ETV5 (Homo sapiens, UniProt P41161 1-510). The settings on record: protein: recombinant; tags: N-terminal GST; dsDNA, one strand shown. A digest of the protocol: as §1
For assay [11], the target named is HSF1 (Homo sapiens, UniProt Q00613 1-529). As to conditions: protein: recombinant; tags: N-terminal GST; chain copies: 3; dsDNA, one strand shown. A digest of the protocol:
as §1

Assay [12] concerns the target T7, SPIC (Homo sapiens, UniProt Q8N5J4 1-248).
T7 sequence: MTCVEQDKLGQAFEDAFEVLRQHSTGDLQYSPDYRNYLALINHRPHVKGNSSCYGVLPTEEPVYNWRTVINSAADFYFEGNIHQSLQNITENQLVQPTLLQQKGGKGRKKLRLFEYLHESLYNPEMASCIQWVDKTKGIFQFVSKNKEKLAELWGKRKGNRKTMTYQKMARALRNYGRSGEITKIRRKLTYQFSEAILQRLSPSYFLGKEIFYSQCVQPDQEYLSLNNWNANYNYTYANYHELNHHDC
As to conditions: protein: recombinant; tags: N-terminal GST; dsDNA, one strand shown. Put shortly: as §1

In assay [13] the target is ELF4 (Homo sapiens, UniProt Q99607 1-663). The settings on record: protein: recombinant; tags: N-terminal GST; dsDNA, one strand shown. Put shortly:
as §1

The target in assay [14] is T8, ELK4 (Homo sapiens, UniProt P28324-2 1-405).
T8 sequence: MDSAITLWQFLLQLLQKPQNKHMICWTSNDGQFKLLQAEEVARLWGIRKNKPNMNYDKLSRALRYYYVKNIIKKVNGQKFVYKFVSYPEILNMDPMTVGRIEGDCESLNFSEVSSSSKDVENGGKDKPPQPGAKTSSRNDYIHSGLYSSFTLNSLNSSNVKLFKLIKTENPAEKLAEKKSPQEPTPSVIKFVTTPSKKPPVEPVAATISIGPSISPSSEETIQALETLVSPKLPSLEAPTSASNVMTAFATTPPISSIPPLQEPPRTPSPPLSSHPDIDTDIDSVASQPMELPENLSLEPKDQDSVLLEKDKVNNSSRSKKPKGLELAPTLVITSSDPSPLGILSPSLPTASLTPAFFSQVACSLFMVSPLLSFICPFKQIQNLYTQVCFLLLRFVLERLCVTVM
As to conditions: protein: recombinant; tags: N-terminal GST; dsDNA, one strand shown. A digest of the protocol:
as §1

Assay [15] has as its target T9, ETV2 (Homo sapiens, UniProt O00321 1-342).
T9 sequence: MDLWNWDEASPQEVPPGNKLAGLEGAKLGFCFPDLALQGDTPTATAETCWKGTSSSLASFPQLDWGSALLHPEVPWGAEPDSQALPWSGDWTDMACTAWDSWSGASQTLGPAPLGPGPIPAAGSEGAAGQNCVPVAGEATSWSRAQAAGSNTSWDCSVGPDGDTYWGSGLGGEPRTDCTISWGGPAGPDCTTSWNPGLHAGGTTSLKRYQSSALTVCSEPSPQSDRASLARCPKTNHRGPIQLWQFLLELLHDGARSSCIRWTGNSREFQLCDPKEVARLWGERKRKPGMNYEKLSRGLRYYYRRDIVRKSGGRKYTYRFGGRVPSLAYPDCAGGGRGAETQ
The settings on record: protein: recombinant; tags: N-terminal GST; dsDNA, one strand shown. Put shortly: as §1

Assay [16] addresses T10, ELF3 (Homo sapiens, UniProt P78545 1-371).
T10 sequence: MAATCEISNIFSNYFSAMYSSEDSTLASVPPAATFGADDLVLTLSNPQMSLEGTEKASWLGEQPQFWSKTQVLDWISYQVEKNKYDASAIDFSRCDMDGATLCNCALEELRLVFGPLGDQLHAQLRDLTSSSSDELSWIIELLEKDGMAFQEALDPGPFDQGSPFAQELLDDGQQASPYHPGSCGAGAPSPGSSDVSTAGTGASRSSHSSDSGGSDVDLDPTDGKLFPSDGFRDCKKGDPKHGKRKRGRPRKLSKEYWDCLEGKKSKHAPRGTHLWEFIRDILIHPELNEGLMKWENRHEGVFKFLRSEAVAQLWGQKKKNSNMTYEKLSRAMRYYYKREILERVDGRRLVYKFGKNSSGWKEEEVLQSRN
The settings on record: protein: recombinant; tags: N-terminal GST; dsDNA, one strand shown. A digest of the protocol: as §1

The target of assay [17] is ETV1 (Homo sapiens, UniProt P50549 1-477). The settings on record: protein: recombinant; tags: N-terminal GST; dsDNA, one strand shown. A digest of the protocol:
as §1

ETV1, sequence (P50549 whole entry): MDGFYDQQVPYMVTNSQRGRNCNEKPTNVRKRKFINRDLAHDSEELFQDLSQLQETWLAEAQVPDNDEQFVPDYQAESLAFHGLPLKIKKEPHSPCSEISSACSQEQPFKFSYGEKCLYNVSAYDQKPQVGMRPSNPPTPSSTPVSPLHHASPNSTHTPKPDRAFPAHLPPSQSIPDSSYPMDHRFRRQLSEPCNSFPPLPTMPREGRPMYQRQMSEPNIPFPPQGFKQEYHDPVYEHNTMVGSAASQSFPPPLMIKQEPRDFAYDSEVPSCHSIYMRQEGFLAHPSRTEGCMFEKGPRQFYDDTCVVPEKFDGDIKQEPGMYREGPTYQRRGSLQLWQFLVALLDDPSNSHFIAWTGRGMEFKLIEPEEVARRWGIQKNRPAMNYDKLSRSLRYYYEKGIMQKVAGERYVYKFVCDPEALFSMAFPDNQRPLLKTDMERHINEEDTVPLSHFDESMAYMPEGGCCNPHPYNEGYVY
ELF1, sequence (P32519 whole entry): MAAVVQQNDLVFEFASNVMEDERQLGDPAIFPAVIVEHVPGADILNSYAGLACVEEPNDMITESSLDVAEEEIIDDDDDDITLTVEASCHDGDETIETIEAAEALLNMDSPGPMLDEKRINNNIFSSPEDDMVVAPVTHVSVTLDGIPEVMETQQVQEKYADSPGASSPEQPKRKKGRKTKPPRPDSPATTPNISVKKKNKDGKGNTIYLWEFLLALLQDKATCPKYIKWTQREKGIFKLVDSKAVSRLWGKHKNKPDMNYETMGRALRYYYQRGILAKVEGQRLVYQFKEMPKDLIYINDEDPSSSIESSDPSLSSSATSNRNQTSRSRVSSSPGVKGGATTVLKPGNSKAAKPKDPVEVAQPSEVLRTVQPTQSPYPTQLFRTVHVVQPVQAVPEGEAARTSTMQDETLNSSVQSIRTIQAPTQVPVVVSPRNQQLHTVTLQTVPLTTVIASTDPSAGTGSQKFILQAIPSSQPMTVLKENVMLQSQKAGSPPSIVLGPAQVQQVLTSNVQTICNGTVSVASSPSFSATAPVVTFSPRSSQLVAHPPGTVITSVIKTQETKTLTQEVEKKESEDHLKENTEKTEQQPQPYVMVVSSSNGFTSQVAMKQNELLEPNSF
ETV5, sequence (P41161 whole entry): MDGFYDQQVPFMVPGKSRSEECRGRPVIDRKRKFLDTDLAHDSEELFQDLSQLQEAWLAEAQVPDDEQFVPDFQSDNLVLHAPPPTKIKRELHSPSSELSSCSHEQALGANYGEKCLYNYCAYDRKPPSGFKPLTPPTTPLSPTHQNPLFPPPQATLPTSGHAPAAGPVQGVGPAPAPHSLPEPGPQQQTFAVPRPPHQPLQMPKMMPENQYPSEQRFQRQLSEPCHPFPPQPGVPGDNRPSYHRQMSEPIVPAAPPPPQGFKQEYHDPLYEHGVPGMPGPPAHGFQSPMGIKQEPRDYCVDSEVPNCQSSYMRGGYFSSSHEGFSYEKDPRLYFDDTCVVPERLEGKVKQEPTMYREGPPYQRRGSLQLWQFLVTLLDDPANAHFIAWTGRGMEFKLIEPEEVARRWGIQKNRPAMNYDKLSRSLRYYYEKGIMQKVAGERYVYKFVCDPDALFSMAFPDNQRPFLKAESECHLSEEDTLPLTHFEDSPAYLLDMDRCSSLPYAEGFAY
ELF4, sequence (Q99607 whole entry): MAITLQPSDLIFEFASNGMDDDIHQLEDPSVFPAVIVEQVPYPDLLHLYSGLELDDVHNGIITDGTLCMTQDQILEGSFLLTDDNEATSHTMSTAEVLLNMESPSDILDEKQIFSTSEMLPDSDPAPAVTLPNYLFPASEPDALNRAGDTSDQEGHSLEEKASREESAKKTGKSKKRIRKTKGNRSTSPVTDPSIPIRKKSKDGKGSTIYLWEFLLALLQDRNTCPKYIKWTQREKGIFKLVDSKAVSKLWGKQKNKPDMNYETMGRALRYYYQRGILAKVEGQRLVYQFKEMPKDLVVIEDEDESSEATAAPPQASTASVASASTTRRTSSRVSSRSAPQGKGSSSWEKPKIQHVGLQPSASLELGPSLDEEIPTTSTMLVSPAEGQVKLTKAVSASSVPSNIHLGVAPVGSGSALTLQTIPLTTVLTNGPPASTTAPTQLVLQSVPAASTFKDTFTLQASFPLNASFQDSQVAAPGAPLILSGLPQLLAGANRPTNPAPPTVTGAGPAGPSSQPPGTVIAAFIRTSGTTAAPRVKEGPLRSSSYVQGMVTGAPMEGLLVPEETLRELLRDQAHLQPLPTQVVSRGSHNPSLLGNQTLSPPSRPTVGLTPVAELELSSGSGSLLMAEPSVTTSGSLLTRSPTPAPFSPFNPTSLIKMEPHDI
HSF1, sequence (Q00613 whole entry): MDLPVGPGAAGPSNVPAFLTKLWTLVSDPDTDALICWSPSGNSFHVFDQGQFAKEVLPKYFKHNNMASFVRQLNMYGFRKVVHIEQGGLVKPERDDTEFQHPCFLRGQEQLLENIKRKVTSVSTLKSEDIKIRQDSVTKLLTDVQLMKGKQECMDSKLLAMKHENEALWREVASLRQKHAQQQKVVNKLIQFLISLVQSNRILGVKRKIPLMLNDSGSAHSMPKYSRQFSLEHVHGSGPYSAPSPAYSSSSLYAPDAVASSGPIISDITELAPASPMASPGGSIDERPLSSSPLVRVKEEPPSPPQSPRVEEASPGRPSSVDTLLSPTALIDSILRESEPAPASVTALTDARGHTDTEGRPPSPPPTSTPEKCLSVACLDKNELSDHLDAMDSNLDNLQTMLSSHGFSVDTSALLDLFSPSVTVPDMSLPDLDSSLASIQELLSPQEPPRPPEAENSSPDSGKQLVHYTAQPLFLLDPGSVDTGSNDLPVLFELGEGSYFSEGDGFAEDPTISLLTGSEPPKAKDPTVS
SPIB, sequence (Q01892 whole entry): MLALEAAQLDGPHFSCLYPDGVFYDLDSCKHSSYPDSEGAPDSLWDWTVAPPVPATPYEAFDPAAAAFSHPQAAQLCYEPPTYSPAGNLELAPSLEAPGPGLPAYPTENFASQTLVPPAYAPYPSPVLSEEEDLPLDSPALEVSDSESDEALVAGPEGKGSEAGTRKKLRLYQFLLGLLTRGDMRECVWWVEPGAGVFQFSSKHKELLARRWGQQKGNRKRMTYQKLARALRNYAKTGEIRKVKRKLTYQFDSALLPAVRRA

Take GTGCTC: the binding signal is 1.26 fold enrichment (6-mer frequency, TF over GST control) in assay [1]; 1.18 fold enrichment (6-mer frequency, TF over GST control) in [2]; 1.25 fold enrichment (6-mer frequency, TF over GST control) in assay [3]; 1.2 fold enrichment (6-mer frequency, TF over GST control) in assay [4]; 1.19 fold enrichment (6-mer frequency, TF over GST control) in assay [5]; 1.22 fold enrichment (6-mer frequency, TF over GST control) in assay [6]. Also, the binding signal is 1.36 fold enrichment (6-mer frequency, TF over GST control) in [7]; 1.3 fold enrichment (6-mer frequency, TF over GST control) in assay [8]; 1.11 fold enrichment (6-mer frequency, TF over GST control) in [9]; 1.15 fold enrichment (6-mer frequency, TF over GST control) in [10]; 1.05 fold enrichment (6-mer frequency, TF over GST control) in [11]; 1.21 fold enrichment (6-mer frequency, TF over GST control) in assay [12]. The binding signal in assay [13] was 1.12 fold enrichment (6-mer frequency, TF over GST control); in assay [14], 1.05 fold enrichment (6-mer frequency, TF over GST control); in assay [15] it was 1.16 fold enrichment (6-mer frequency, TF over GST control); in assay [16] it was 1.26 fold enrichment (6-mer frequency, TF over GST control); in assay [17], 1.29 fold enrichment (6-mer frequency, TF over GST control).

For ACCTCG, the binding signal is 1 fold enrichment (6-mer frequency, TF over GST control) in assay [1]; 1.18 fold enrichment (6-mer frequency, TF over GST control) in assay [2]; 1.24 fold enrichment (6-mer frequency, TF over GST control) in [3]; 1.15 fold enrichment (6-mer frequency, TF over GST control) in assay [4]; 1.11 fold enrichment (6-mer frequency, TF over GST control) in [5]; 1.16 fold enrichment (6-mer frequency, TF over GST control) in assay [6]. In addition, the binding signal is 1.14 fold enrichment (6-mer frequency, TF over GST control) in [7]; 1.19 fold enrichment (6-mer frequency, TF over GST control) in [8]; 1.05 fold enrichment (6-mer frequency, TF over GST control) in assay [9]; 1.11 fold enrichment (6-mer frequency, TF over GST control) in assay [10]; 1.14 fold enrichment (6-mer frequency, TF over GST control) in [11]; 1.17 fold enrichment (6-mer frequency, TF over GST control) in assay [12]. In addition, the binding signal in [13] was 1.18 fold enrichment (6-mer frequency, TF over GST control); in assay [14], 1.35 fold enrichment (6-mer frequency, TF over GST control); in [15] it was 1.28 fold enrichment (6-mer frequency, TF over GST control); in assay [16], 1.23 fold enrichment (6-mer frequency, TF over GST control); in assay [17], 1.15 fold enrichment (6-mer frequency, TF over GST control).

The record behind these values is publication PMC7862700, “An all-to-all approach to the identification of sequence-specific readers for epigenetic DNA modifications on cytosine”.
